Entries with a potency or affinity are not part of this list. A number with no mark means an inactive call. Active and inactive are the calls of the source.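 Rule for the calls: active = cytotoxic signal drop whose half-maximal concentration is at most twice the top valid dose; inconclusive = flat drop between 30% and 70%, or poor fit; inactive = the rest.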

This assay in a line: A549 cell cytotoxicity, dose response, cytotoxicity control, plate reader, dry powder, set 7 (AID 743318). To be noted: A549 viability, CellTiter-Glo ATP luminescence, 72 h; series mostly up to 26 µM; activity change, negative = cytotoxic: at the top concentration. (In ATP-based viability assays light output follows the ATP content of the culture.)
Turning to `Cc1ccccc1OCCn1c(=S)[nH]c2ccccc21`, the “activity change, negative = cytotoxic” value is -0.861%. Still for that read-out and setting: as for `O=c1[nH]c2ccccc2n1CCOc1ccccc1`, the figure is 22.5%; as for `Cc1cccc2[nH]c(=S)n(CCOc3ccccc3)c12`, 8.58%; as for `Cc1ccc(OCCn2c(=S)[nH]c3ccccc32)c(C)c1`, 18.5%. The same measure, in the same setting: as for `CCOc1ccc(OCCn2c(=S)[nH]c3ccccc32)cc1`, the figure is 1.48%; as for `Fc1ccc2[nH]c(=S)n(CCOc3ccccc3)c2c1`, 2.92%. As for `Cc1cccc(OCCn2c(=S)[nH]c3c(F)cccc32)c1`, the compound was classed as inactive. In the case of `Cc1cccc(OCCn2c(=S)[nH]c3ccc(C(F)(F)F)cc32)c1`, the “activity change, negative = cytotoxic” value was -24.1%. Same read-out and setting: as for `CC(C)(C)c1ccc(OCCn2cnc3ccccc32)cc1`, the figure is 21.2%; as for `Fc1cccc(OCCn2c(=S)[nH]c3ccccc32)c1`, -12.1%. Still for that read-out and setting: the same measure for `S=c1[nH]c2cc(Cl)ccc2n1CCOc1ccccc1`: -5.83%.

As for `Cc1cccc(OCCn2c(=S)[nH]c3ccccc32)c1C`, the “activity change, negative = cytotoxic” value was 20.7%. Still for that read-out and setting: the same measure for `Cc1ccc(C(C)C)c(OCCn2c(=S)[nH]c3ccc(Cl)cc32)c1`: -15.5%; for `CC(C)(C)c1ccc(OCCn2c(=S)[nH]c3ccccc32)cc1`: 18.4%; for `COc1ccccc1OCCn1c(=S)[nH]c2ccccc21`: 16.9%. On to `Cc1ccc(OCCn2c(=S)[nH]c3ccccc32)c(C(C)C)c1`, for which the compound was called inactive. As to `Cc1ccc(C(C)C)c(OCCn2c(=S)[nH]c3c(C)cccc32)c1`, the “activity change, negative = cytotoxic” value was -0.991%.

As for `Fc1ccc2c(c1)[nH]c(=S)n2CCOc1ccccc1`, the result was inactive. Consider `S=c1[nH]c2ccccc2n1CCOc1ccccc1Cl`, for which the “activity change, negative = cytotoxic” value is 6.89%. On to `S=c1[nH]c2cccc(Cl)c2n1CCOc1ccccc1`, for which the call was inactive. Regarding `CC(C)c1ccc(OCCn2c(=S)[nH]c3ccccc32)cc1`, the “activity change, negative = cytotoxic” value is 10.2%. With `Fc1ccccc1OCCn1c(=S)[nH]c2ccccc21`, the “activity change, negative = cytotoxic” value is 21.2%.

`CC(C)c1ccccc1NCCn1c(=S)[nH]c2ccccc21`: the “activity change, negative = cytotoxic” value is 24.5%. In the case of `CC(C)c1ccccc1OCCn1c(=S)[nH]c2ccccc21`, the “activity change, negative = cytotoxic” value was -10.6%. As to `Cc1ccc2c(c1)[nH]c(=S)n2CCOc1ccccc1`, the outcome was inactive.

Source of the values: PubChem BioAssay AID743318 (Broad Institute, 2014).
